Experiment [1] deals with Wnt5a (protein binding on small-molecule microarray). The experiment is described as follows: Wnt5a binders on small-molecule microarray, primary screen, biophysical, 635/667 nm fluorescence (AID 1142).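 Further: fluorescence read at 667 nm with signal to noise per printed feature.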 As to conditions: 635 nm fluorescence, higher = more signal.
Experiment [2] is described as follows: cell viability in Huh7 cells, primary screen, cytotoxicity control for HCV replication inhibitor project, CellTiter-Glo luminescence, basal, 48 h (AID 1143).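 Further: Huh7 hepatoma cells carrying a hepatitis C replication reporter with no stimulus; test concentration not given here.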 Particulars: Huh7 HCV replicon, higher = more signal, called active from +8 up or from −8 down. For orientation: ATP-based viability assays read luminescence as a measure of living cells.
Experiment [3] in a line: P. aeruginosa biofilm formation inhibitors, primary screen, PAO1 strain, BacTiter-Glo luminescence, LB-PBS (AID 1144). Particulars: 12 h, higher = more signal.
Experiment [4] is described as follows: CREB reporter modulators without forskolin, primary screen, cell-based, PC12, CRE-LacZ reporter, unstimulated (AID 1145). As to conditions: no forskolin, luminescence, 4.5 h, higher = more signal, called active from +8 up or from −8 down.
The nature of experiment [5]: CREB reporter modulators under forskolin, primary screen, cell-based, PC12, CRE-LacZ reporter, forskolin-stimulated (AID 1146).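 Further: PC12 cells with 6xCRE LacZ reporter stimulated by forskolin 10 µM; beta-galactosidase reporter signal reflecting CREB driven transcription.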 As to conditions: luminescence, 4.5 h, higher = more signal, called active from +8 up or from −8 down.
Experiment [6] addresses Streptavidin (Streptomyces avidinii) (UniProt P22629). The experiment is described as follows: streptavidin binders on small-molecule microarray, primary screen, artefact control for SMM compound annotation, biophysical, 635/667 nm fluorescence (AID 1147).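 Further: signal reflects streptavidin binding to arrayed compounds as a control protein.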 Particulars: streptavidin binding, higher = more signal.
A short description of experiment [7]: small-molecule binders of probe aInhba, primary screen, biochemical, small-molecule microarray, 635/667 nm fluorescence (AID 1148).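 Further: score merges 667nm spot fluorescence with signal-to-noise for antibody binding to printed compounds.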 Particulars: higher = more signal.
Experiment [8] has as its target Torsin-1A (Homo sapiens) (UniProt O14656). Kind of experiment: torsin A binders from cell lysate, primary screen, small-molecule microarray, wild-type, 635/667 nm (AID 1149). Particulars: COS7 hTOR1A-WT lysate, 635 nm fluorescence, higher = more signal.
The target is the same in experiment [9]. Kind of experiment: small-molecule binders of mutant TOR1A in lysate, primary screen, cell lysate, small-molecule microarray, COS7 lysate, 635/667 nm fluorescence (AID 1150).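 Further: score pools 667 nm emission and signal to noise measuring lysate protein binding.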 As to conditions: COS7 hTOR1A mutant lysate, 635 nm fluorescence, higher = more signal.
For experiment [10], the system named is Sonic hedgehog protein (Shh). Kind of experiment: small-molecule binders of Shh protein, primary screen, biochemical, small-molecule microarray, 635/667 nm fluorescence (AID 1151).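 Further: Shh protein binding to compounds spotted on small-molecule microarray slides; score combines spot fluorescence intensity with signal-to-noise across triplicate slides.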 Particulars: small-molecule microarray binding, 635 nm fluorescence; higher = more signal.
A short description of experiment [11]: E. coli DRC41 culture turbidity changes, primary screen, E. coli filamentation inducer project, strain DRC41, OD650, 48 h (AID 1152).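 Further: E. coli MC1000 strain DRC41 lacking acrAB efflux pump and sulA.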 Particulars: E. coli DRC41 (acrAB sulA), higher = more signal, called active from +8 up or from −8 down.
Experiment [12] can be described thus: small-molecule binders of probe aLefty1, primary screen, biochemical, small-molecule microarray, 635/667 nm fluorescence (AID 1153).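 Further: score merges spot fluorescence with signal-to-noise ratio from the scanned slide images.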 Particulars: higher = more signal.
A short description of experiment [13]: PSAC antagonists in infected red cells, primary screen, cell-based, P. falciparum Indochina, OD700, 1 h (AID 1154). As to conditions: P. falciparum Indochina infected RBC osmotic lysis, higher = more signal, called active from +8 up or from −8 down.
Experiment [14] in a line: PSAC antagonists in infected red cells, primary screen, cell-based, P. falciparum Indochina, OD700, 2 h (AID 1155).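 Further: lysis reports solute entry through the parasite surface anion channel PSAC; channel blockers reduce lysis of infected cells.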 As to conditions: P. falciparum Indochina infected erythrocytes, osmotic lysis OD700; higher = more signal, called active from +8 up or from −8 down.
Experiment [15] in a line: osmotic lysis modulators in infected erythrocytes, primary screen, PSAC antagonist project, cell-based, P. falciparum Indochina, OD700, 3 h (AID 1156). As to conditions: higher = more signal, called active from +8 up or from −8 down.
Experiment [16] is described as follows: PSAC antagonists in infected red cells, primary screen, cell-based, P. falciparum Indochina, OD700, 18 h (AID 1157). As to conditions: P. falciparum Indochina infected erythrocytes, osmotic lysis OD700, 18 h; higher = more signal, called active from +8 up or from −8 down.
Experiment [17] can be described thus: modulators of S6 phosphorylation in cells, primary screen, cell-based, A549, cytoblot, luminescence, serum-stimulated (AID 1158).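 Further: serum-stimulated A549 lung adenocarcinoma cells; signal is phosphorylated S6 detected by cytoblot immunostaining with HRP secondary.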 As to conditions: A549 phospho-S6 cytoblot, 5 h, higher = more signal.
Experiment [18] has as its target NADPH oxidase 2 (Homo sapiens) (UniProt P04839). The experiment is described as follows: NOX2-dependent H2O2 signal modulators, primary screen, NOX inhibitor project, cell-based, HEK293-NOX2, PMA-stimulated, Amplex Red fluorescence (AID 1159). Further: test concentration not given here. As to conditions: 45 min, higher = more signal, called active from +8 up or from −8 down.
Experiment [19] concerns the target NADPH oxidase 4 (Homo sapiens) (UniProt Q9NPH5). Kind of experiment: NOX4-dependent H2O2 signal modulators, primary screen, NOX inhibitor project, cell-based, HEK293-NOX4, tetracycline-induced, Amplex Red fluorescence (AID 1160). As to conditions: 45 min, higher = more signal, called active from +8 up or from −8 down.
Experiment [20] deals with NADPH oxidase 5 (Homo sapiens) (UniProt Q96PH1). Kind of experiment: NOX5-dependent H2O2 signal modulators, primary screen, NOX inhibitor project, cell-based, HEK293-NOX5, Amplex Red fluorescence (AID 1161). Particulars: HEK293-NOX5, ionomycin, 45 min, higher = more signal.

Experimental findings from PubChem BioAssay are described below.

Structures are written as SMILES. Active and inactive are the calls of the source. Unless noted, how the calls were made is not given here.

Sequence of NADPH oxidase 5 (Homo sapiens) (Q96PH1 whole entry, looked up): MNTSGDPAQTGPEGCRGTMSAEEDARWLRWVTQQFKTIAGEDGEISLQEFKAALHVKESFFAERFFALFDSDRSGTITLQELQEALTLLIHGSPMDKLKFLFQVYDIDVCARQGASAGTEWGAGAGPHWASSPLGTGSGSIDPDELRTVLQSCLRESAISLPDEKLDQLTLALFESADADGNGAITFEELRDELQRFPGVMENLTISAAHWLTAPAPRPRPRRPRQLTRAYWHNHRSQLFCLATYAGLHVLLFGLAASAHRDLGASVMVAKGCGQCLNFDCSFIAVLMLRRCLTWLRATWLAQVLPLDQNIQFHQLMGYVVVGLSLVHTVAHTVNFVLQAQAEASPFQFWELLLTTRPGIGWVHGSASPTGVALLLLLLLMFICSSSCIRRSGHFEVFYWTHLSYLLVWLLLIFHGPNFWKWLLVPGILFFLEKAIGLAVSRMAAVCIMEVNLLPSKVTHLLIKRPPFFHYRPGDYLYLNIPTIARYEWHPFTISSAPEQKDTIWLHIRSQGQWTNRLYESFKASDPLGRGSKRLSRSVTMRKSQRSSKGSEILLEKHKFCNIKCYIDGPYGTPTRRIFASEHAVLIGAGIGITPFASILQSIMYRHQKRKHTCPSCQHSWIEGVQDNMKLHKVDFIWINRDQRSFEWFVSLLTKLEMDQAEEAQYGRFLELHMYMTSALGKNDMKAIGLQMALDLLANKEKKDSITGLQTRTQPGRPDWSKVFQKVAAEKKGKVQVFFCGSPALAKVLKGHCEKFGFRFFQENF
Sequence of NADPH oxidase 2 (Homo sapiens) (P04839 whole entry, looked up): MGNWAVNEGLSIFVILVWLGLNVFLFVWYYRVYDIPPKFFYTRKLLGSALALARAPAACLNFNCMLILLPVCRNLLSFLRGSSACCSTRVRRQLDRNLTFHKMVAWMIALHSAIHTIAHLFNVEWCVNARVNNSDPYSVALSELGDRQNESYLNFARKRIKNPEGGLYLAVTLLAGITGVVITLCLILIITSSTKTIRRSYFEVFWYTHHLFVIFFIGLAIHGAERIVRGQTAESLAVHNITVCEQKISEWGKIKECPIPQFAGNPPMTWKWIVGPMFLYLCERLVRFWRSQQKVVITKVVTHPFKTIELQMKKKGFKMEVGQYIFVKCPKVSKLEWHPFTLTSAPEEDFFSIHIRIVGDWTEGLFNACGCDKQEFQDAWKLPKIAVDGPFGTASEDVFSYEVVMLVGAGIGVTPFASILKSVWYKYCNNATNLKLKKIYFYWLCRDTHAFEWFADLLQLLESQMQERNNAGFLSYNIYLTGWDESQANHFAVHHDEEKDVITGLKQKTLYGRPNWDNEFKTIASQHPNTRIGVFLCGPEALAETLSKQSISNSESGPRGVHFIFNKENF
Sequence of Torsin-1A (Homo sapiens) (O14656 whole entry, looked up): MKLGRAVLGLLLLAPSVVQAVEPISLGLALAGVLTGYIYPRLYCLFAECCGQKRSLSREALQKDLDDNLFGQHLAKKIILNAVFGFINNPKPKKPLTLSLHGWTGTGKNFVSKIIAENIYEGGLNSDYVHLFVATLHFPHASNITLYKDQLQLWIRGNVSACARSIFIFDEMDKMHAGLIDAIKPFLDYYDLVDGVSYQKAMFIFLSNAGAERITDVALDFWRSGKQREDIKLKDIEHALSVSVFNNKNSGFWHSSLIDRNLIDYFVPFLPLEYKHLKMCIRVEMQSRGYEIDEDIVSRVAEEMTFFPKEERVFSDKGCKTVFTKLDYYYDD
Sequence of NADPH oxidase 4 (Homo sapiens) (Q9NPH5 whole entry, looked up): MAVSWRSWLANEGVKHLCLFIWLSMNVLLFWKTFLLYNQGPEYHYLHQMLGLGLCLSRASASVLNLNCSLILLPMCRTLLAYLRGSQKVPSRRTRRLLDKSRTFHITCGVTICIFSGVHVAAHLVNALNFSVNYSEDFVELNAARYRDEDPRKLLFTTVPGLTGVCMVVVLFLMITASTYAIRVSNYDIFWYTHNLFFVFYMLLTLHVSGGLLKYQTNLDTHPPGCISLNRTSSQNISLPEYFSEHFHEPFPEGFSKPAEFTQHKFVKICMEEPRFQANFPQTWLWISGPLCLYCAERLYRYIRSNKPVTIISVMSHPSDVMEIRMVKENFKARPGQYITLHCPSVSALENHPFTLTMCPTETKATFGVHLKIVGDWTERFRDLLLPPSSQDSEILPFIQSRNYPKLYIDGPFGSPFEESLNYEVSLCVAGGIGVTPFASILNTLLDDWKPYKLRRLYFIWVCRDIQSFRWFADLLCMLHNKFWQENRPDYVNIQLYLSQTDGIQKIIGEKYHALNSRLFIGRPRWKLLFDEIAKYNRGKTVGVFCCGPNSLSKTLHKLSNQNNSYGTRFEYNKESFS
Sequence of Streptavidin (Streptomyces avidinii) (P22629 whole entry, looked up): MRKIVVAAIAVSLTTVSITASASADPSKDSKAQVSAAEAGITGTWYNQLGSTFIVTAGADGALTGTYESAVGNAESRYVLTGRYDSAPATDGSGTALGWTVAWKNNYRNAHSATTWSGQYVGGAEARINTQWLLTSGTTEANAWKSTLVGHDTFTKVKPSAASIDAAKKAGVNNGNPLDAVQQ

Take `CCOC(=O)C1=CCN(S(=O)(=O)c2ccc(C)cc2)C1c1ccccc1` (stereo not given): the composite z-score was determined as 0.0881 in experiment [1]; 0.388 in [6]; 0.141 in experiment [7]; 0.355 in experiment [8]; 0.302 in experiment [9]; 0.598 in experiment [10]. In experiment [12], this compound yielded a composite z-score of 0.121. In addition, the z-score in experiment [2] was -3.3 (inactive); in [3], 0.498 (inactive); in [4] it was -0.284 (inactive); in experiment [5], -1.12 (inactive); in experiment [11], -1.44 (inactive); in [13], 3.1 (inactive). Further, the z-score in [14] was 0.8 (inactive); in experiment [15] it was -0.451 (inactive); in experiment [16], 0.806 (inactive); in [17], -0.489; in [18], 0.532 (inactive); in [19] it was -1.38 (inactive). This compound also gave a z-score in experiment [20] of -0.86.
Take `C=CCC(OC(C)=O)[C@@H]1[C@@H](N(Cc2ccc(-c3cccc(C(F)(F)F)c3)o2)C(=O)Cc2ccc(OC)cc2)c2cc(OCCCO)ccc2N1C(=O)Cc1ccc2ccccc2c1` (stereo not given in full): the composite z-score is -0.19 in [1]; -0.679 in experiment [6]; -0.238 in experiment [7]; -1.96 in experiment [8]; -1.85 in experiment [9]; 0.0678 in [10]. In experiment [12], this compound registered a composite z-score of 0.0026. Besides, the z-score in experiment [2] is -1.58 (inactive); in experiment [3], -0.787 (inactive); in experiment [4], 0.134 (inactive); in experiment [5], 0.376 (inactive); in [11], -0.597 (inactive); in experiment [13] it was 0.572 (inactive). Besides, the z-score in experiment [14] is 0.214 (inactive); in experiment [15], 1.83 (inactive); in [16], 0.165 (inactive); in [17], 0.258; in [18] it was -1.6 (inactive); in experiment [19], -1.4 (inactive). Also, the z-score in experiment [20] was -1.11.
As for `Cc1ccc(S[C@]2(C(=O)NCC(C)C)CC(=O)N(C3Cc4ccccc4C3)[C@@H]2c2ccc(CO)cc2I)cc1`, the composite z-score was -0.305 in [1]; -1.21 in [6]; -0.182 in experiment [7]; -0.284 in experiment [8]; -0.183 in [9]; -0.51 in experiment [10]. The compound also returned a composite z-score in experiment [12] of -0.192. Also, the z-score in [2] was -0.552 (inactive); in experiment [3] it was 0.491 (inactive); in [4], 0.389 (inactive); in experiment [5], 1.42 (inactive); in experiment [11] it was -0.715 (inactive); in experiment [13] it was 2.92 (inactive). The z-score in [14] was 0.768 (inactive); in experiment [15], 0.708 (inactive); in experiment [16], 0.475 (inactive); in [17], -0.447; in experiment [18] it was 1.25 (inactive); in experiment [19], 0.0492 (inactive). The compound further showed a z-score in [20] of 1.47.
As for `CCOC(=O)C[C@H]1[C@H](OC(=O)c2ccccc2-c2ccccc2)[C@@H](NC(=O)c2ccccc2)c2cc(OCCCO)ccc2N1C(=O)c1ccccc1`, the composite z-score in experiment [1] was 0.309; in experiment [6], 0.19; in experiment [7] it was -0.157; in experiment [8], 0.0802; in [9] it was 0.261; in experiment [10] it was 0.259. For the same compound, the composite z-score in experiment [12] is -0.0547. In addition, the z-score in experiment [2] was -0.208 (inactive); in experiment [3], 0.867 (inactive); in [4] it was 2.38 (inactive); in experiment [5], 0.908 (inactive); in [11], -1.13 (inactive); in [13] it was 1.61 (inactive). In addition, the z-score was 0.0478 (inactive) in experiment [14]; 1.11 (inactive) in [15]; 0.256 (inactive) in experiment [16]; -0.133 in [17]; 0.418 (inactive) in experiment [18]; 0.884 (inactive) in [19]. This compound also registered a z-score in [20] of 0.838.
For `COc1ccc([Si](C)(C)[C@@H]2[C@@H](CC(=O)N3Cc4ccccc4C[C@H]3CO)O[C@]3(C(=O)N(c4ccccc4)c4ccccc43)[C@H]2C)cc1`, the composite z-score in [1] was 0.6; in experiment [6] it was 0.627; in experiment [7] it was 0.128; in [8], 1.56; in [9] it was 0.871; in experiment [10], 1.47. Also, the composite z-score in [12] stood at 0.855. Further, the z-score in [2] was -4.81 (inactive); in experiment [3] it was -0.751 (inactive); in [4] it was 2.36 (inactive); in experiment [5] it was 0.931 (inactive); in experiment [11], 0.162 (inactive); in experiment [13] it was 6.47 (inactive). Further, the z-score in experiment [14] was 1.76 (inactive); in experiment [15], 0.168 (inactive); in [16] it was 1.65 (inactive); in [17] it was 0.947; in [18] it was 0.651 (inactive); in [19] it was 0.71 (inactive). This compound also yielded a z-score in experiment [20] of 0.544.
In the case of `NC(=O)[C@H]1[C@@H]2C(=O)O[C@@H](c3ccccc3)[C@@H](c3ccccc3)N2[C@@H](c2ccc(O)cc2)[C@]12C(=O)Nc1ccc(C#CC3=CCCCC3)cc12`, the composite z-score in experiment [1] is -0.0856; in experiment [6], 0.185; in experiment [7] it was -0.128; in experiment [8], 0.509; in experiment [9] it was 0.721; in experiment [10], 1.19. For the same compound, in experiment [12], the composite z-score was 0.145. In addition, the z-score was -3.73 (inactive) in experiment [2]; 0.363 (inactive) in experiment [3]; 0.478 (inactive) in experiment [4]; 0.731 (inactive) in experiment [5]; -1.35 (inactive) in experiment [11]; 3.07 (inactive) in experiment [13]. In addition, the z-score in [14] is 1.45 (inactive); in experiment [15], 0.28 (inactive); in experiment [16] it was 1.4 (inactive); in experiment [17] it was -0.425; in experiment [18], 1.18 (inactive); in experiment [19], 0.425 (inactive). In [20], this compound registered a z-score of 0.563.
Consider `CC(C)[C@H]1NC(=O)[C@@]23C(=O)N[C@@H](Cc4ccccc4)C2[C@H](C)[C@@]2(C)O[C@H]2C3/C=C/C/C=C\CNC(=O)[C@H](Cc2ccccc2)NC1=O` (stereo not given in full), for which the composite z-score was 0.566 in experiment [1]; 0.852 in experiment [6]; 0.0528 in [7]; 1.3 in experiment [8]; 0.629 in [9]; 1.96 in experiment [10]. The compound further gave a composite z-score in [12] of 0.284. The z-score in [2] was -2.56 (inactive); in experiment [3], 1.12 (inactive); in experiment [4] it was 1.57 (inactive); in [5] it was -0.513 (inactive); in [11] it was -0.306 (inactive); in experiment [13] it was 1.48 (inactive). The z-score in experiment [14] is 0.491 (inactive); in [15], 0.137 (inactive); in experiment [16], 0.476 (inactive); in experiment [17], -0.324; in [18], 0.155 (inactive); in [19], 1.05 (inactive). In experiment [20], this compound had a z-score of 1.1.
`[N-]=[N+]=Nc1ccccc1C[C@]1(C(=O)NCc2ccccc2)COC(c2ccc(OCCCO)cc2)=N1`: the composite z-score is 0.607 in experiment [1]; 1.01 in [6]; -0.104 in [7]; 0.413 in [8]; 0.932 in [9]; 0.153 in experiment [10]. For the same compound, the composite z-score in experiment [12] is -0.442. In addition, the z-score in experiment [2] was -4.89 (inactive); in [3] it was 0.106 (inactive); in [4] it was 0.101 (inactive); in experiment [5], -1.31 (inactive); in experiment [11], 0.325 (inactive); in experiment [13] it was 30.8 (active). The z-score in experiment [14] was 30.8 (active); in [15], 3.25 (inactive); in experiment [16], 3.49 (inactive); in [17] it was -0.351; in [18], -3.07 (inactive); in experiment [19] it was -1.03 (inactive). Besides, in experiment [20], the z-score is -1.91.
